SW480 rerep: induces DNA re-replication in SW480 colon adenocarcinoma cells; AID 624297; Potency, µM (top dose mostly 46.1 µM), for inactives: at the top dose re-replication activation, hits mostly activators; 340,000 compounds, 1.8% hits; SW480 DNA re-replication, Hoechst DNA content imaging, 48 h; further: potency means the concentration at half of the fitted maximal effect; % of control where 0% means no effect; nearly all actives have a fitted effect of over 55% in size
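250 cells/well; 23 nL cpd via pin tool; 48 hr, 37 C, 5% CO2; Hoechst 40 min; imager read of total nuclear intensity, ex 405/em 500-530 nm.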
Chronic BCR inh: blocks chronic active B-cell receptor signaling. ABC-DLBCL IkBa-CBG/CBR reporter, luminescence ratio, 4 h. 340,000 compounds, 0.05% hits. Potency, µM (top dose mostly 46.1 µM), without a hit: top-dose activity change, negative = inhibition, hits mostly inhibitors; active means well fitted inhibition curve with a large enough effect in the signal ratio, with a control signal flat, not every such curve was filed as active; inconclusive means small, poorly fitted or top-dose-only effect, or effect the other way, or a change in a side signal; the % refers to the signal ratio;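 further: potency means the concentration at half of the fitted maximal effect; plate controls were basal doxycycline-induced cells for no effect and cells given 10 µM MG132 for full effect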
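Cell line TMD8 (human ABC DLBCL), stably expressing tet-inducible CBG68-IkBa fusion and CBR; IMDM/0.5% FBS; cpd up to 46 uM; dox induction, 4 h, 37C/5% CO2; dual luminescence; green/red ratio; MG132 control.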
IL1B secr inh: inflammasome signaling inhibition, IL-1 beta readout | THP-1 LPS/ATP IL-1B secretion, AlphaLISA, 16 h; stronger effect = lower value | activity change, % at 57.5 µM | 360,000 compounds, 4.7% hits; in the data active means activity change below about -50%; inconclusive means mostly about -30% to -49%; further: on the % scale 0 is the no-effect control and ±100 the full control effect
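THP-1 cells pretreated 1 hr with compounds (up to 57.5 uM final), then stimulated with LPS (250 ng/mL final) plus ATP (1.25 mM final); secreted IL-1B measured by AlphaLISA after 16 hr, decreased signal indicating inhibition.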
TDP1 cell CPT: DT40-hTDP1 cell growth loss with CPT | chicken DT40 Tdp1-/-;hTDP1 cells + 20 nM CPT, ATP luminescence, 48 h | Potency, µM (doses to about 46.2 µM), for inactives: at the highest dose activity change, negative = growth inhibition, most hits filed as inhibitors | 420,000 compounds, 12% hits | AID 686979; further: potency means the concentration at half of the fitted maximal effect; on the % scale 0 is the no-effect control and ±100 the full control effect; nearly all actives have a fitted effect of over 55% in size
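Chicken DT40 Tdp1-/- cells stably complemented with human TDP1 were seeded at 400 cells/well in medium containing 20 nM camptothecin, exposed to pin-transferred compounds, and grown at 37 °C for at least 48 hr. Viability was read as ATP luminescence.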
MCF10A rerep: inducers of DNA re-replication in MCF 10A breast cells; MCF 10A DNA re-replication, Hoechst nuclear intensity, 48 h; Potency, µM (highest dose often 46.1 µM), for inactives: top-dose activity, positive = re-replication, usual class: activators; 350,000 compounds, 2.9% hits; AID 624296; further: potency means the concentration at half of the fitted maximal effect; % of control where 0% means no effect; nearly all actives have a fitted effect of over 50% in size
TDP1 cell noCPT: qHTS for Inhibitors of human tyrosyl-DNA phosphodiesterase 1 (TDP1): qHTS in cells in absence of CPT; DT40 Tdp1-/- hTDP1 cells, no CPT, ATP luminescence, 48 h; Potency, µM (doses to about 46.2 µM), for inactives: at the top dose activity change, negative = growth inhibition, most hits filed as inhibitors; 420,000 compounds, 15% hits; AID 686978, 2013; further: potency means the concentration at half of the fitted maximal effect; on the % scale 0 is the no-effect control and ±100 the full control effect; nearly all actives have a fitted effect of over 55% in size
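A cellular qHTS used chicken DT40 cells lacking endogenous Tdp1 but carrying stably transfected human TDP1. Compounds were applied without camptothecin, and cell growth kinetics were judged by ATP-dependent luminescence after ≥48 hr.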
Active calls of the source: *; i = inactive; ? = inconclusive; . = no result given; [ ] = dose if it differs, or a comment. Sampled rows, rich in hits. Any-hit rate of the full collection: about 19%. Unless noted, the call rests on the fitted dose curve; in most records, active means well fitted curve in the direction sought with a large enough effect; inconclusive means small, poorly fitted or top-dose-only effect, or another doubt; inactive means no such curve, though single readings can be large; an effect the other way counts as inactive or inconclusive.

SMILES	SW480 rerep	Chronic BCR inh	IL1B secr inh	TDP1 cell CPT	MCF10A rerep	TDP1 cell noCPT
COC(=O)C1C(=O)N(S(=O)(=O)c2ccc([N+](=O)[O-])cc2)c2ccccc21 (centres undefined)	.	.	-13	10%	.	5%
Cc1cccc(Cn2c(-c3cccc(Br)c3)nc3ccccc32)c1	.	?	.	18µM*	.	16µM*
COc1cc(C2CC(=O)c3cnc(NC(=O)c4ccco4)nc3C2)cc(OC)c1OC (centres undefined)	-7%	-8%	-17	4%	-2%	-1%
Cc1c(C=C(C#N)c2ccc([N+](=O)[O-])cc2)c(=O)n(-c2ccccc2)n1C	-1%	.	-6	?	5%	?
O=C(Nc1ccc2oc(-c3cccnc3)nc2c1)c1ccc(-c2ccccc2OC(F)(F)F)o1	.	.	.	10µM*	.	9.2µM*
COc1ccc(OC)c(Nc2nc(-c3sc(N)nc3C)cs2)c1	11%	-15%	?	?	9%	26µM*
O=C(NCCNC(=O)c1ccc(-c2cc(Cl)ccc2Cl)o1)c1cnccn1	.	.	-8	?	.	21µM*
Cc1cc(C(=O)N/N=C/c2c3ccccc3cc3ccccc23)n[nH]1	?	-29%	17	?	21µM*	9.2µM*
c1ccc(-c2nnc3nc(N4CCCCC4)nc(N4CCCCC4)n23)cc1	2%	.	-10	18µM*	4%	15µM*
Cc1ncsc1C(=O)Nc1nc2c(s1)CCCC2	?	?	9	-29%	5%	?
Cc1cccc(N2CCN(C3=NC(=O)C(Cc4ccccc4)S3)CC2)c1 (centres undefined)	0%	1%	-4	?	-1%	15µM*
C[C@@]12CCC(OC(=O)c3ccccc3)CC1CCc1ccccc12 (some centres undefined)	.	.	.	-122%	.	9%
Cc1[nH]c2ccccc2c1/C=N/NC(=O)C1CC1(c1ccccc1)c1ccccc1 (centres undefined)	?	?	?	?	23µM*	?
Cc1cc(OCCN2CCOCC2)ccc1C(C)C	2%	4%	26	4%	8%	7%
CCc1ccc(NC(=O)Cn2c3[n+](c4c(F)c(F)ccc42)CCCCC3)cc1	?	-1%	?	2.6µM*	?	5.8µM*
CC(C)c1ccc(C2CC(c3ccc(Br)cc3)=NN2C(N)=S)cc1 (centres undefined)	28%	0%	-4	15µM*	?	9.2µM*
COc1ccccc1CNC(=O)c1cc(-c2ccccc2)nn1CC1CC(c2cccnc2)=NO1 (centres undefined)	-6%	.	-4	?	12%	?
O=C(O)c1cccc2c1C(=O)c1ccccc1-2	-9%	?	.	3%	-14%	-16%
O=C(C(=O)N(C1CCCCC1)C1CCCCC1)c1ccccc1	.	.	8	10µM*	.	7.3µM*
CC(=O)N1CCC[C@@]2(CCN(Cc3cc(C(F)(F)F)cc(C(F)(F)F)c3)C2)C1	.	.	.	-14%	.	-28%
CCN1CCN(c2ccc(S(=O)(=O)N3CCOCC3)cc2NC(=O)C(C)Oc2ccc(Cl)cc2)CC1 (centres undefined)	-21%	-8%	-8	?	16%	18µM*
COc1ccc(S(=O)(=O)N2CCCCC2c2cc(C(=O)NCc3ccccc3)no2)cc1 (centres undefined)	.	.	?	26µM*	.	?
COc1ccccc1CCC(=O)Nc1cccc(S(=O)(=O)N2CCCC2)c1	0%	-2%	4	?	1%	?
CSc1nn(Cc2ccc(C)cc2)c(N)c1S(=O)(=O)c1ccccc1	.	.	.	21µM*	.	23µM*
Cc1ccc(S(=O)(=O)N(C)C)cc1NC(=O)c1c(-c2c(F)cccc2Cl)noc1C	-102%	-23%	12	-13%	-1%	-22%
SMILES	SW480 rerep	Chronic BCR inh	IL1B secr inh	TDP1 cell CPT	MCF10A rerep	TDP1 cell noCPT
COc1ccc(-c2nn3c(=O)cc(CN4CCN(C(=O)c5ccc(C(C)(C)C)cc5)CC4)nc3s2)cc1	.	.	.	3.3µM*	.	2.9µM*
CC(=O)Nc1cccc(C(=O)N/N=C/c2c[nH]c3ccccc23)c1	-1%	?	30	9%	1%	-12%
COc1cc(-c2noc(-c3ccc(N(C)C)c([N+](=O)[O-])c3)n2)cc(OC)c1OC	.	.	.	21µM*	.	26µM*
COc1ccc(-n2nc3c(N4CCC(C(=O)NCc5ccco5)CC4)nnc(C)c3c2C)cc1	-2%	-1%	-21	?	-2%	?
CCOc1ccc(NC(=O)NC2CCS(=O)(=O)C2)cc1 (centres undefined)	0%	-3%	-9	23%	3%	3%
OC(CNC1CCCC1)COc1ccc(-c2ccccc2)cc1 (centres undefined)	?	-3%	-63*	?	?	?
CNC(=O)c1sccc1SCc1ccc(Cl)cc1Cl	2%	?	0	21µM*	?	18µM*
O=C(COc1ccc(Cl)cc1)Nc1ccc(C(=O)OCc2cc(=O)n3ccsc3n2)cc1	.	.	.	15µM*	.	?
CC(C)C(NC(=O)c1ccccc1)C(=O)N1CCN(C/C=C/c2ccccc2)CC1 (centres undefined)	-18%	6%	-22	?	5%	?
Clc1ccccc1Cc1noc(CN2CCCCC2CCc2ccccn2)n1 (centres undefined)	2%	2%	-13	?	-4%	?
CC(=O)c1ccc(NC(=O)C(C)Sc2nnc(C3CCCCC3)o2)cc1 (centres undefined)	.	1%	.	.	.	.
CCC(=O)/C=C1/Sc2ccc(OC)cc2N1CC	-2%	?	0	10µM*	-3%	?
CN(C)c1cccc(NC(=O)c2cccc3c(-c4ccc(F)c(F)c4)coc23)c1	.	.	-13	?	.	21µM*
COc1cc(C(=O)N/N=C/c2ccc3c(c2)c2ccccc2n3C)ccc1O	?	?	i	?	13µM*	15µM*
COc1cccc(CNC(=O)C2CCCN(S(=O)(=O)N(C)c3ccc(F)cc3)C2)c1OC (centres undefined)	.	.	.	3.3µM*	.	3.7µM*
CCN(C[C@H]1N[C@@](Cc2ccccc2)(C(=O)OC)[C@H]2C(=O)N(Cc3ccccc3)C(=O)[C@@H]12)S(=O)(=O)c1ccc(C(F)(F)F)cc1	-10%	6%	-18	?	-23%	?
Cc1cc(OCC(=O)Nc2c(C(=O)c3ccccc3)oc3ccccc23)cc(C)c1Cl	.	.	.	10%	.	2%
O=C(/C=C/c1ccc(Cl)cc1)Nc1cc(S(=O)(=O)N2CCOCC2)ccc1N1CCOCC1	?	6%	?	?	11%	?
O=C(C1=C[C@@H](c2ccc(C(F)(F)F)cc2)C[C@@H](OCc2ccc(CO)cc2)O1)N1CCN(Cc2ccccc2)CC1	27%	?	-60*	?	?	?
Cc1cc(C(=O)CN2C(=O)NC3(CCCC3)C2=O)c(C)n1-c1ccc2c(c1)OCO2	-1%	0%	-16	-24%	9%	?

Screening data: PubChem, National Center for Advancing Translational Sciences (NCATS)
